Bioassay records as filed in PubChem.
The list is not random: actives were taken first. Their share in the collection is about 2.9%.
PLCb3 inh: inhibitors of human phospholipase C beta3; Purified PLC-beta3, fluorogenic substrate, fluorescence; inhibition, % at 12.2 µM; 0.18% of 370,000 active; Q01970; in the data active means inhibition above about 11%;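 further: 0% = median of compound wells on plate and 100% = full blocker control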
ADAM10 inh: inhibitors of human ADAM10 | recombinant ADAM10, EDANS/DABCYL FRET peptide cleavage, 3 h | AID 720582 | O14672 | 0.62% of 370,000 active | inhibition, % at 7 µM;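 active means inhibition above a per-campaign cutoff equal to the mean of compounds falling between control-based bounds plus 3 SD, cut at about 20% in these data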;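 further: 0% = DMSO wells while the 100% control is not disclosed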
KLK7 zymogen act: activators of human kallikrein-7 zymogen. P49862. purified proKLK7, EDANS-DABCYL substrate fluorescence; 100% is mature enzyme control, 0% vehicle. activation, % at 7 µM. 0.9% of 370,000 active. AID 652039;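 active means activation above the mean of all tested compounds plus 3 SD, computed per campaign excluding outliers beyond control limits, cut at about 13% in these data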
PLCg1 inh: inhibitors of human phospholipase C gamma1; purified PLC-gamma1, fluorogenic substrate, fluorescence; P19174; AID 720700; 0.84% of 370,000 active; inhibition, % at 12.2 µM
ADAM17 inh: inhibits human ADAM17. AID 720648. 0.83% of 370,000 active. inhibition, % at 6.95 µM. recombinant ADAM17, EDANS/DABCYL FRET peptide cleavage;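 active means inhibition above the mean of compounds lying between control limits plus 3 SD, set per campaign, cut at about 8.5% in these data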;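 further: 0% = DMSO-only wells as the low control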
Target sequence (P78536 215-824 limits assumed): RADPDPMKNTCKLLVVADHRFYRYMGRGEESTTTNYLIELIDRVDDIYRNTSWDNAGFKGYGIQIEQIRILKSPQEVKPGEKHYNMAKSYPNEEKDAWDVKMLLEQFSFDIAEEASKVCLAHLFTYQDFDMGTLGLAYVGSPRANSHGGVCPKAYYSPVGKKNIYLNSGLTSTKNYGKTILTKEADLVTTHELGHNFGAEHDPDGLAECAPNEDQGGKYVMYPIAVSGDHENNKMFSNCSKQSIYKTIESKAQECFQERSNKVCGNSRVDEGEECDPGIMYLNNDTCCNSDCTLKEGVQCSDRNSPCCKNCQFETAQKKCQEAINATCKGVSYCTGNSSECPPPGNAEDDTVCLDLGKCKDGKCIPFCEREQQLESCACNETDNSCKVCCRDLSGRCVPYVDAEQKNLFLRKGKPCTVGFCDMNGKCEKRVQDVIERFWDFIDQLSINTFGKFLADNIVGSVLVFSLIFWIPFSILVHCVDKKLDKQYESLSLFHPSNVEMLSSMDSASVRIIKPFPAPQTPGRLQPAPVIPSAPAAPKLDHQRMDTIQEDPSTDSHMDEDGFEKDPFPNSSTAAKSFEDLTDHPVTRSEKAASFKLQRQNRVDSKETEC
ADAM10 counter: counter-screen for ADAM17 exosite inhibitors: inhibitors of human ADAM10; recombinant ADAM10, EDANS/DABCYL FRET peptide cleavage, 3 h; inhibition, % at 6.95 µM; shares compounds with ADAM17 inh; 47% of 2,900 active;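 active means mean inhibition over the triplicate runs exceeds the activity threshold set in the earlier primary screen, cut at about 20% in these data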;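 further: 0% = DMSO wells and 100% = marimastat wells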
ADAM17 confirm: confirmation of inhibitors of human ADAM17; shares compounds with ADAM17 inh; recombinant ADAM17, EDANS/DABCYL QFRET peptide cleavage; inhibition, % at 6.95 µM; 65% of 2,900 active;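 active means mean inhibition across replicates above the hit cutoff set in the primary screen, cut at about 8.5% in these data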;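 further: 0% = DMSO wells and 100% = marimastat wells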
PLCgamma1 ctr: inhibits human PLC-gamma1 in PLC-beta3 counter-screen | purified PLC-gamma1, fluorogenic substrate, fluorescence | inhibition, % at 12.3 µM | shares compounds with PLCg1 inh | 3.1% of 3,300 active
PLCb3 confirm: confirmation of human PLC-beta3 inhibitors; inhibition, % at 12.3 µM; purified PLC-beta3, fluorogenic substrate fluorescence; shares compounds with PLCg1 inh; AID 743261; 1% of 3,300 active; in the data active means inhibition above about 11%
Active calls of the source: *. Unless noted, no stated cut-off is given here; in the data, active means inhibition above about 9.5%; inactive means the rest.

`CC(Cl)(Cl)/C(=N/P(=S)(N1CCOCC1)N1CCOCC1)N1CCOCC1` gave PLCb3 inh -7, ADAM10 inh 4, KLK7 zymogen act 1, PLCg1 inh 4 and ADAM17 inh 1.
For COc1ccc(CCNCc2c(OC)ccc3ccccc23)cc1 the results were PLCb3 inh 4, ADAM10 inh 5, KLK7 zymogen act 0, PLCg1 inh 9.6*, ADAM17 inh 3, PLCgamma1 ctr 37* and PLCb3 confirm 2.
COC(=O)C1=C(c2ccccc2OCc2ccccc2)C[C@@H]2CC[C@H]1N2C(=O)NCc1ccc(F)cc1 was read as PLCb3 inh 0, ADAM10 inh 12, KLK7 zymogen act 0, PLCg1 inh -1 and ADAM17 inh -1.
`O=P(O)(O)C12CC3CC(CC(C3)C1)C2` gave PLCb3 inh 9, ADAM10 inh 7, KLK7 zymogen act 0, PLCg1 inh 13*, ADAM17 inh 3, PLCgamma1 ctr -4 and PLCb3 confirm -1.
For Cc1cc(C)n(CCOC(=O)C2C(C=C(Cl)Cl)C2(C)C)n1 (stereo not given) the results were PLCb3 inh 3, ADAM10 inh 10, KLK7 zymogen act 0, PLCg1 inh 0 and ADAM17 inh 0.
For O=C1NCN(c2ccccc2)C12CCN(C(c1cccc3ccccc13)c1nnnn1C1CCCCC1)CC2 (stereo not given) the results were PLCb3 inh 3, ADAM10 inh 4, KLK7 zymogen act 1, PLCg1 inh 12*, ADAM17 inh 8, PLCgamma1 ctr -1 and PLCb3 confirm -3.
Screening O=C1C(=O)c2ccccc2-c2ccccc21 returned PLCb3 inh 2, ADAM10 inh -1, KLK7 zymogen act 0, PLCg1 inh 57*, ADAM17 inh 1, PLCgamma1 ctr 43* and PLCb3 confirm 6.
Screening Nc1ncnc2c1ncn2[C@@H]1O[C@H](COP(=O)(O)CP(=O)(O)O)[C@@H](O)[C@H]1O returned PLCb3 inh 1, ADAM10 inh 5, KLK7 zymogen act 0, PLCg1 inh 73*, ADAM17 inh 3, PLCgamma1 ctr 79* and PLCb3 confirm -2.
C=C1C2C[C@@]3([C@@H]1O)[C@@H](C[C@@H]2O)[C@@]12C4[C@@H]3C[C@@H]1[C@@](C)(CC[C@@H]2O)CN4CC was read as PLCb3 inh 3, ADAM10 inh -5, KLK7 zymogen act 0, PLCg1 inh -3 and ADAM17 inh -3.
CCC(=NCc1ccco1)c1c(O)n(C2CCCCC2)c(=O)[nH]c1=O was read as PLCb3 inh 12*, ADAM10 inh 1, KLK7 zymogen act 1, PLCg1 inh 1, ADAM17 inh 3, PLCgamma1 ctr -2 and PLCb3 confirm 21*.
`O=C1C(=O)c2cccc3cccc1c23` gave PLCb3 inh 0, ADAM10 inh -4, KLK7 zymogen act 0, PLCg1 inh -1 and ADAM17 inh -4.
CCN(CC)CCCN=Cc1c(O)n(CCc2ccc(OC)c(OC)c2)c(=O)[nH]c1=O was read as PLCb3 inh 0, ADAM10 inh 8, KLK7 zymogen act 0, PLCg1 inh 18*, ADAM17 inh -5, PLCgamma1 ctr -2 and PLCb3 confirm 0.
Screening NC(=O)OCCCc1ccccc1 returned PLCb3 inh 0, ADAM10 inh 0, KLK7 zymogen act 0, PLCg1 inh 11*, ADAM17 inh -5, PLCgamma1 ctr -7 and PLCb3 confirm -2.
`COc1ccc(CC(=O)N(CCN(C)C)CC2CCCN(Cc3ccccc3F)C2)cc1` (stereo not given) gave PLCb3 inh -1, ADAM10 inh 6, KLK7 zymogen act 1, PLCg1 inh 13*, ADAM17 inh 8, PLCgamma1 ctr -1 and PLCb3 confirm -2.
For CC(c1ccccc1)n1cncc1C(=O)O (stereo not given) the results were PLCb3 inh 6, ADAM10 inh 3, KLK7 zymogen act 0, PLCg1 inh 11*, ADAM17 inh 9.4*, ADAM10 counter 15, ADAM17 confirm 11*, PLCgamma1 ctr -6 and PLCb3 confirm -5.
COc1ccc(C(=O)C2CCCN(Cc3ccc(C)s3)C2)c(OC)c1 (stereo not given) was read as PLCb3 inh -3, ADAM10 inh 5, KLK7 zymogen act 0, PLCg1 inh 3 and ADAM17 inh -2.
Screening CCCCCCCCn1sccc1=O returned PLCb3 inh 1, ADAM10 inh 2, KLK7 zymogen act 0, PLCg1 inh -1 and ADAM17 inh -2.
For O=c1c2ccccc2nc(/C=C/c2ccccc2F)n1-c1ccccc1O the results were PLCb3 inh -71, ADAM10 inh 0, KLK7 zymogen act 0, PLCg1 inh -42 and ADAM17 inh 2.
For CSCCC(c1nnnn1C1CCCC1)N1CCC(n2c(=O)[nH]c3ccccc32)CC1 (stereo not given) the results were PLCb3 inh -1, ADAM10 inh 4, KLK7 zymogen act 0, PLCg1 inh 10*, ADAM17 inh 9.2*, ADAM10 counter 16, ADAM17 confirm 11*, PLCgamma1 ctr -2 and PLCb3 confirm 3.
CSCCC(c1nnnn1C1CCCCC1)N1CCC(n2c(=O)[nH]c3ccccc32)CC1 (stereo not given) was read as PLCb3 inh 6, ADAM10 inh 9, KLK7 zymogen act 1, PLCg1 inh 5 and ADAM17 inh 6.
For C=C[C@@]12CN(C)[C@H]3[C@H]1[C@@]1(C(=O)Nc4ccccc41)C1CC2[C@@H]3CO1 the results were PLCb3 inh 7, ADAM10 inh 7, KLK7 zymogen act 0, PLCg1 inh 2 and ADAM17 inh 2.
CN(C=O)CP(=O)(O)CN(C)C=O was read as PLCb3 inh 13*, ADAM10 inh 4, KLK7 zymogen act 1, PLCg1 inh 13*, ADAM17 inh 4, PLCgamma1 ctr -1 and PLCb3 confirm -1.
`O=P(/C(=N/O)N1CCCCC1)(N1CCOCC1)N1CCOCC1` gave PLCb3 inh 4, ADAM10 inh 4, KLK7 zymogen act 0, PLCg1 inh 9.6*, ADAM17 inh 4, PLCgamma1 ctr 8 and PLCb3 confirm 2.
Screening C#CCOCOCC#CCN(CC)CC returned PLCb3 inh 0, ADAM10 inh -4, KLK7 zymogen act 0, PLCg1 inh 6 and ADAM17 inh -2.
